These results are taken from PubChem BioAssay AID624100 (ICCB-Longwood Screening Facility, Harvard Medical School, 2012).

For this assay, the target named is Ubiquitin carboxyl-terminal hydrolase isozyme L5 (Homo sapiens) (UniProt Q9Y5K5). Nature of the assay: proteasome-bound UCH37 Ub-AMC cleavage inhibition – biochemical, Ub-AMC cleavage rate, fluorescence, confirmation (AID 624100).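 Note: based on cleavage rate fitted by regression over a 30 min kinetic read; 0% = proteasome plus Ub-AMC and 100% = Ub-AMC without proteasome.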 The settings on record: at 20 µM, hits give high values.

In general, inhibition refers to the drop in the measured response relative to a control, in per cent.

This is one part of the list. A number with no mark means an inactive call. Active and inactive are the calls of the source.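 Rule for the calls: active = average inhibition over replicates above about 50%, so the earlier screening hit is confirmed (limit read from the data); inactive = the rest, counted as false positives.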

Ubiquitin carboxyl-terminal hydrolase isozyme L5 (Homo sapiens), sequence (Q9Y5K5 whole entry, looked up): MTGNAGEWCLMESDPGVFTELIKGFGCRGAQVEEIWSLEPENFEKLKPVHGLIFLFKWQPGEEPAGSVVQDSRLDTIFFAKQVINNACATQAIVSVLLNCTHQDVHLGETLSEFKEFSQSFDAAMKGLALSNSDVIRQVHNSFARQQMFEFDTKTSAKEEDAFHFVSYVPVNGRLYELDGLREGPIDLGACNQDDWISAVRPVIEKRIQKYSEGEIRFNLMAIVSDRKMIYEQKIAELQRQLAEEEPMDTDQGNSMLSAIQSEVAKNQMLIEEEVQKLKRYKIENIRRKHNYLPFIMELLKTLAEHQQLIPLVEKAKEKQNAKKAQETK

For `CCCCCCCCCCCCn1ccc(=N)cc1`, the inhibition is 40.2%.

In the case of `COc1ccc(N2C(=O)/C(=C/c3ccco3)C(=O)NC2=S)cc1`, the inhibition is 68.9% (active).
